Test results: PubChem BioAssay (NCI)
The panel holds about 83,000 compounds, 20% with a hit somewhere; the sample as a whole holds those more often.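 Results are percent growth after 48 hours of single-concentration exposure. 100 means growth as in untreated cells, lower positive values show inhibition; negative values down to -100 show cell death.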 Unmarked numbers belong to inactive results. The source made the active and inactive calls. How the source made its calls: active means growth percent below 10; inactive means the rest.

Tests used:
Test in all cases: NCI-60 one-dose screen, 48 h (100 = growth as untreated, 0 = no growth, -100 = all killed)
Settings in all cases: 10 µM unless noted
[1] = test system: T-47D breast
[2] = test system: BT-549 breast
[3] = test system: MDA-MB-435 melanoma
[4] = test system: SW-620 colon
[5] = test system: MCF7 breast
[6] = test system: HCT-116 colon
[7] = test system: HCC-2998 colon
[8] = test system: KM12 colon

Row | Compound | growth [1] | growth [2] | growth [3] | growth [4] | growth [5] | growth [6] | growth [7] [%] | growth [8]
1 | CC1CC2Oc3ccc(Cl)cc3C(=O)N2O1 (stereo not given) | 104% | 105% | 105% | 99.2% | 112% | 107% | 97.5 | 107%
2 | C=CCNc1nc(NN2C(=O)c3cccc4cccc(c34)C2=O)nc(-n2cnc3ccccc32)n1 | 54.8% | 82.5% | 97.5% | 90.6% | 55.1% | 79.8% | 91.8 | 18.6%
3 | N#Cc1nc2c(S(=O)(=O)c3ccc(Cl)cc3)c(N)n(Nc3cccc(Cl)c3)c2nc1C#N | 53.5% | 47.8% | 53% | 35.9% | 58.5% | 32.9% | 82.3 | 64.3%
4 | COc1ccc(C(=O)/C=C/c2c(C(F)(F)F)nc3sccn23)cc1OC | -16.9% (active) | 11.3% | 3.47% (active) | 10.4% | 7.83% (active) | 6.66% (active) | 31.4 | 11.2%
5 | COc1ccc(-c2nc(SCCC(C)C)nc(N/N=C\c3cccc([N+](=O)[O-])c3)c2C#N)cc1 | 27.5% | 63.2% | 56.3% | 15.5% | 35.6% | 23.5% | 52 | 27.1%
6 | CCCCCCCCCCCCCCCCCCOc1ccccc1CC(=O)OCCC[N+](C)(C)C | 72.3% | 102% | 58.3% | 40% | 46.5% | 64% | 37.2 | 76.1%
7 | O=C(O)CN1C(=O)CCC1=O | 90.4% | 103% | 102% | 114% | 92% | 115% | 110 | 104%
8 | COc1cccc(-c2nc3sccn3c2-c2ccnc(NCCNS(=O)(=O)c3ccc(C(F)(F)F)cc3)c2)c1 | 5.15% (active) | 10.4% | 33.6% | 64.9% | 19.5% | 27.9% | 70 | 26.4%
9 | COc1cccc(-c2nn(-c3ccccc3)cc2-c2ccnc(NCCCNC(=O)c3cccc(C(F)(F)F)c3)c2)c1 | -19.6% (active) | 1.62% (active) | 24.6% | 33.2% | 18.1% | 10.6% | 21.7 | 23%
10 | CCOc1ccccc1-c1cc(-c2cccs2)c(C#N)c(=O)[nH]1 | 26.7% | 85.6% | 31.2% | 80.9% | 37.1% | 92.3% | 92.2 | 83.9%
11 | O=C(Nc1cccc2c(O)c(N=Nc3ccc(S(=O)(=O)Nc4nccs4)cc3)cc(N=Nc3ccc(S(=O)(=O)Nc4nccs4)cc3)c12)C(Cl)Cl | 88.3% | 87.3% | 106% | 42% | 57.8% | 71.8% |  | 59%
12 | Cc1ccc(C(=NN=C(N)N)c2ccc(C)cc2)cc1 | 20.3% | -24.8% (active) | -39% (active) | 28.4% | 2.04% (active) | 2.81% (active) |  | 1.93% (active)
13 | COc1ccc(N=C(c2ccccc2)C2C(=O)c3ccccc3C2=O)cc1 | 78% | 74.3% | 58.6% | 71.4% | 84.6% | 81.2% |  | 100%
14 | CC(C)(C)OC(=O)Nc1ccc2c(c1)C(NC(=O)Nc1cccc(C#N)c1)CC(C)(C)O2 (stereo not given) | 34.2% | 29% | 39.4% | 48.7% | 32.1% | 30.7% |  | 49.5%
15 | O=C(NC(CSSCC(NC(=O)c1ccccc1)C(=O)O)C(=O)O)c1ccccc1 (stereo not given) | 99.4% | 91.1% | 103% | 103% | 117% | 98.9% |  | 97.9%
16 | CCC(CO)Nc1nc2ccc(Cl)cc2c2ccccc12 (stereo not given) | 59.5% | 70.6% | 58% | 79.7% | 72.7% | 71.5% |  | 45.7%
17 | COc1cccc(-c2nc3sccn3c2-c2ccnc(NCCNS(=O)(=O)c3cccc(Cl)c3)c2)c1 | 1.84% (active) | 18.3% | 59.7% | 66.5% | 43.2% | 40% |  | 42.8%
18 | Cn1c(=O)c2[nH]c(NN)nc2n(C)c1=O | 104% | 84.7% | 106% | 97.8% | 104% | 102% |  | 119%
19 | Cc1cccc(NC(=O)N/C(N)=N/c2nc(C)c(C)s2)c1 | 40.1% | 70.3% | -28.5% (active) | 25.7% | 27% | 33.5% |  | 23.4%
20 | COc1ccc2c(c1)O/C(=C\c1cccc(OCC(=O)Nc3nc(C)c(C)s3)c1)C2=O | 75.7% | -81.9% (active) | 80% | -39% (active) | 93.8% | 66.6% |  | 1.92% (active)
21 | COc1ccc(/C=c2\nc3n(-c4ccccc4)c4nc5c6c(sc5c(=N)n4n-3c2=O)CCCC6)cc1 | 71.9% | 94.2% | 89.5% | 104% | 71.9% | 77% |  | 92.5%
22 | C=C(C)[C@@H]1CC=C2c3sc(-c4ccc(C)cc4)nc3C[C@@H](C)[C@]2(C)C1 | 95.4% | 109% | 101% | 103% | 96.9% | 105% |  | 101%
23 | COc1ccc(N=Nc2ccc(O)c(=O)cc2)cc1 | -0.237% (active) | 22% | 25.1% | 21.7% | 5.65% (active) | 24.7% |  | 18.2%
24 | COc1cc(/C=N/Nc2ncc(-c3cc4cc5c(cc4o3)OCO5)s2)cc(OC)c1OC | 45.9% | 15.2% | 18.9% | 55.4% | 53.4% | 28.5% |  | 23.5%
25 | C=C(C)[C@@H]1CC[C@]2(C(=O)NC3CCCCC3)CC[C@]3(C)[C@H](CC[C@@H]4[C@@]5(C)CCC(=O)C(C)(C)[C@@H]5CC[C@]43C)[C@@H]12 | 83.3% | 92.8% | 93.6% | 93.6% | 85.1% | 76.3% |  | 96%
26 | Cc1ccc(S(=O)(=O)N/N=C\c2cc(Cl)ccc2O)cc1 | 86% | 91.7% | 82% | 81.4% | 82.6% | 48.2% |  | 108%
27 | COc1cccc(-c2nn(-c3ccccc3)cc2-c2ccnc(NCCCNC(=O)c3ccc(F)cc3)c2)c1 | -0.248% (active) | 29.8% | -16.7% (active) | 33% | 18.6% | 13.1% |  | 18.7%
28 | O=c1ccn2nc3ccccc3c2[nH]1 | 95% | 98.2% | 118% | 114% | 107% | 103% |  | 112%
29 | CCCCCCCCCCCC(c1ccccc1)[N+](C)(C)C (stereo not given) | 2.28% (active) | -36.3% (active) | 8.21% (active) | 41.9% | 16.1% | 9.83% (active) |  | -20.7% (active)
30 | CC1(C)OC2C(CO[Si](C)(C)C(C)(C)C)OC(n3c(I)c(C#C[Si](C)(C)C)c(=O)[nH]c3=O)C2O1 (stereo not given) | 96.2% | 118% | 83% | -43% (active) | 106% | 71% |  | 107%
